Assay [1] is described as follows: qHTS assay to identify small molecule agonists of the estrogen receptor alpha (ER-alpha) signaling pathway in the presence of an antagonist - cell viability counter screen (AID 1259386).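 Further: cells exposed to compounds for 22 h at 37 °C before the viability read; nearly all actives have a fitted effect of over 30% in size.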 Further: potency means the concentration at half of the fitted maximal effect. On activity change, negative = cytotoxicity: series mostly up to about 92 µM; on the % scale 0 is the no-effect control and ±100 the full control effect. The method in brief:
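Read-out: CellTiter-Fluor fluorescence after 1hr reagent incubation, measured in the same wells as the luciferase readout. VM7Luc4E2 cells were exposed to 15 compound concentrations with 10.0nM ICI-182,780 for 22hr at 37C.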
(In general: Quantitative high-throughput screening tests each substance at several concentrations.)

Assay [2] addresses Progesterone receptor (Homo sapiens) (UniProt P06401). Kind of assay: qHTS assay to identify small molecule antagonists of the progesterone receptor (PR) signaling pathway (AID 1346795; active means well fitted inhibition curve with a large enough effect in the signal ratio in the repeat runs, not every such curve was filed as active; the % refers to the signal ratio; further: potency means the concentration at half of the fitted maximal effect). The method in brief:
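In HEK293T cells bearing the PR-UAS-bla reporter, compound effects on promegestone-driven (1 nM) beta-lactamase expression are assessed after 16 hr using a fluorescent FRET substrate incubated 2 hr at room temperature.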

Assay [3] in a line: qHTS assay to identify small molecule antagonists of the progesterone receptor (PR) signaling pathway - cell viability counter screen (AID 1346798). Further: series mostly up to about 92 µM; on the % scale 0 is the no-effect control and ±100 the full control effect; nearly all actives have a fitted effect of over 50% in size. In short, it runs like this:
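Following a 4 hr attachment, PR-UAS-bla HEK293T cells in charcoal-stripped FBS medium were exposed to compounds with R5020 for 16 hr; CellTiter-Glo was added and luminescence read after 30 min at room temperature.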

A short description of assay [4]: qHTS assay to identify small molecule antagonists of the TGF-beta/Smad signaling pathway - cell viability counter screen (AID 1346824). Further: on the % scale 0 is the no-effect control and ±100 the full control effect; nearly all actives have a fitted effect of over 50% in size. In short, it runs like this: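 SBE-bla HEK 293T cells were plated overnight at 37 C, then given compounds in DMSO plus TGF-beta1 (added as 0.25 ng/mL solution) for 5 hr. After the bla read, CellTiter-Glo was added to the same wells and luminescence read after 30 min at room temperature.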

Assay [5] can be described thus: qHTS assay to identify small molecule agonists of the TGF-beta/Smad signaling pathway - cell viability counter screen (AID 1346829). Further: top concentration of the series differs between compounds; on the % scale 0 is the no-effect control and ±100 the full control effect; nearly all actives have a fitted effect of over 45% in size. In short, it runs like this:
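Here the cytotoxicity of library compounds is measured in SBE-bla HEK 293T cells treated for 5 hr, using CellTiter-Glo added to wells already read for the beta-lactamase reporter.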

For assay [6], the target named is Thyrotropin-releasing hormone receptor (Homo sapiens) (UniProt P34981). Description: qHTS assay to identify small molecule antagonists of the thyrotropin-releasing hormone receptor (TRHR) signaling pathway (AID 1346877; active means well fitted inhibition curve with a large enough effect in the repeat runs, not every such curve was filed as active; further: series mostly up to about 51 µM; on the % scale 0 is the no-effect control and ±100 the full control effect). In short, it runs like this: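 HEK293/TRHR cells, 18 h, 37 °C; Ca2+ dye 2 h; cpd 5 min RT; TRH 1 nM final; fluorescence read 3 min, 1 s intervals; 15 concs, triplicate.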

Assay [7] can be described thus: Human pregnane X receptor (PXR) small molecule agonists, qHTS cell viability counter screen (AID 1346977). Further: nearly all actives have a fitted effect of over 50% in size. Further: potency means the concentration at half of the fitted maximal effect. The method in brief: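 Tox21 qHTS format; PXR-Luc HepG2, 2,000/well, charcoal-stripped FBS 5%. Cpd exposure 24hr. Read: CellTiter-Fluor fluorescence, multiplexed with luciferase.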
Assay [8] is described as follows: Caspase-3/7 induction in CHO-K1 cells by small molecules, qHTS assay (AID 1346980). Further: on the % scale 0 is the no-effect control and ±100 the full control effect; nearly all actives have a fitted effect of over 15% in size. The method in brief:
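Wild-type cells were seeded at 1,500 per well and settled 5 hr at 37 C, 5% CO2, then exposed to DMSO-dissolved compounds for 17 hr. Caspase-Glo 3/7 reagent was added, and luminescence was read after 30min at room temperature.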

Assay [9] concerns the target Nuclear receptor subfamily 1 group I member 2 (Homo sapiens) (UniProt O75469). Description: Human pregnane X receptor (PXR) small molecule agonists, qHTS assay (AID 1346982). Further: nearly all actives have a fitted effect of over 35% in size. Further: potency means the concentration at half of the fitted maximal effect. The method in brief: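 HepG2 PXR-Luc reporter line, 5% charcoal-stripped FBS; 5 hr pre-incubation, compound (DMSO) 24 hr at 37 C/5% CO2; ONE-Glo 30 min RT; luminescence read-out.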
The target in assay [10] is Nuclear receptor subfamily 1 group I member 2 (Rattus norvegicus) (UniProt Q9R1A7). Description: Rat pregnane X receptor (rPXR) activation by small molecules, qHTS assay (AID 1346983). Further: on the % scale 0 is the no-effect control and ±100 the full control effect; nearly all actives have a fitted effect of over 20% in size. Conditions: rPXR luciferase reporter cells, One-Glo luminescence, 24 h; stronger effect = higher value. The method in brief:
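Cell-based rPXR luciferase reporter assay, 2,000 cells per well, rested 5hr at 37 C before compound addition in DMSO, then 24 hr at 37 C. One-Glo reagent was added and luminescence read after 30 min at room temperature.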

For assay [11], the target named is Nuclear receptor subfamily 1 group I member 2 (Homo sapiens) (UniProt O75469). Kind of assay: CYP3A4 induction through human pregnane X receptor (PXR) by small molecules, qHTS assay (AID 1346984). Further: on the % scale 0 is the no-effect control and ±100 the full control effect; nearly all actives have a fitted effect of over 40% in size. The method in brief:
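HepG2-derived DPX-2 line carrying PXR plus a CYP3A4-promoter luciferase reporter; cells plated 5 hr, compound-exposed 24 hr at 37C. CYP3A4 activity probed with 3uM (final) Luciferin-IPA for 3hr, then luciferase read after One-Glo.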

Assay [12] has the same target. Description: Human pregnane X receptor (PXR) activation by small molecules, qHTS assay (AID 1346985). Further: nearly all actives have a fitted effect of over 40% in size. Further: potency means the concentration at half of the fitted maximal effect. In short, it runs like this:
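DPX-2 cells (HepG2 co-transfected with a PXR response element and a CYP3A4-promoter luciferase construct) were seeded at 2,000 per well, rested 5 hr at 37C, then exposed to DMSO-dissolved compounds for 24 hr. Activation was read as luciferase luminescence.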

Assay [13] addresses Cytochrome P450 2D6 (Homo sapiens) (UniProt P10635). Kind of assay: Cytochrome P450 Family 2 Subfamily D Member 6 (CYP2D6) small molecule antagonists: luciferase reporter qHTS assay (AID 1671196). Further: nearly all actives have a fitted effect of over 50% in size. Further: potency means the concentration at half of the fitted maximal effect. The method in brief:
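Luminogenic proluciferin substrate, CYP2D6 enzyme; 10 min RT preincubation with compound, NADPH regeneration system added, 1 h RT. Stop/detection reagent, 20 min RT, luminescence read (RLU). Signal proportional to CYP activity.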

In assay [14] the target is Progesterone receptor (Homo sapiens) (UniProt P06401). Kind of assay: qHTS assay to identify small molecule agonists of the progesterone receptor (PR) signaling pathway (AID 1346784; calls by dose curve; further: nearly all actives have a fitted effect of over 30% in size; further: potency means the concentration at half of the fitted maximal effect). In short, it runs like this:
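Compounds were tested for PR agonism in HEK 293T cells bearing a beta-lactamase gene under UAS control. Treatment lasted 16 hr at 37C; signal came from fluorescence of a FRET substrate.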

Assay [15] addresses Thyrotropin-releasing hormone receptor (Homo sapiens) (UniProt P34981). Kind of assay: qHTS assay to identify small molecule agonists of the thyrotropin-releasing hormone receptor (TRHR) signaling pathway (AID 1346891; calls by dose curve; further: series mostly up to about 58 µM; on the % scale 0 is the no-effect control and ±100 the full control effect). The method in brief:
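Screening of agonists relied on calcium signalling in HEK293 cells expressing human TRHR: dye loading 2 h at 37 °C preceded compound addition and a 3-min fluorescence time course.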

Assay [16] is described as follows: Caspase-3/7 induction in HepG2 cells by small molecules, qHTS assay (AID 1346978). Further: nearly all actives have a fitted effect of over 15% in size. Further: potency means the concentration at half of the fitted maximal effect. The method in brief:
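Wild-type HepG2 cells (2,000/well) were settled 5 h at 37 C, 5% CO2, then exposed to compounds in DMSO for 17 h. Caspase-3/7 activity was read by luminescence 30 min after adding Caspase-Glo 3/7 reagent at room temperature.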

The nature of assay [17]: Caspase-3/7 induction in CHO-K1 cells by small molecules, qHTS cell viability counter screen (AID 1346979). Further: nearly all actives have a fitted effect of over 35% in size. Further: potency means the concentration at half of the fitted maximal effect. The method in brief:
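CellTiter-Fluor viability check, qHTS format: wild-type CHO-K1, 16hr compound treatment, 1hr reagent incubation, fluorescence read.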

A short description of assay [18]: Caspase-3/7 induction in HepG2 cells by small molecules, qHTS cell viability counter screen (AID 1346981). Further: nearly all actives have a fitted effect of over 30% in size. Further: potency means the concentration at half of the fitted maximal effect. The method in brief:
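Fluorescence read-out of live-cell protease activity (CellTiter-Fluor) after 1 hr with reagent. This was measured in the same wells as the caspase-3/7 luminescence, on HepG2 cells exposed to DMSO-dissolved compounds for 16 hr at 37 C.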

Assay [19] in a line: qHTS assay to identify small molecule agonists of the progesterone receptor (PR) signaling pathway - cell viability counter screen (AID 1346799; calls by dose curve; further: on the % scale 0 is the no-effect control and ±100 the full control effect; nearly all actives have a fitted effect of over 45% in size). The method in brief:
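Here, 3,000 PR-UAS-bla HEK293T cells per well were treated with compounds for 16 hr after a 6 hr preincubation at 37C and 5% CO2; cell viability is the CellTiter-Glo luminescence signal.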

A short description of assay [20]: qHTS assay to identify small molecule agonists of the TGF-beta/Smad signaling pathway (AID 1346859; active means well fitted activation curve with a large enough effect in the signal ratio in the repeat runs, not every such curve was filed as active; the % refers to the signal ratio; further: series mostly up to about 77 µM; on the % scale 0 is the no-effect control and ±100 the full control effect). The method in brief: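 Each well held 4,000 SBE-bla HEK 293T cells incubated overnight before compound addition; 5 hr later the cleavable FRET substrate went on for 2 hr at room temperature, and fluorescence was read at two emissions.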

“And” between values parts separate entries of the source, which are not always exact repeats. Equal values may be shown once. Values without a mark were called inactive. Results filed as inconclusive are left out. The source made the active and inactive calls. Unless noted, the call rests on the fitted dose curve; in most records, active means well fitted curve in the direction sought with a large enough effect in the repeat runs; inconclusive means weak or mixed curves; inactive means no such curve, though single readings can be large; an effect the other way counts as inactive or inconclusive.

Thyrotropin-releasing hormone receptor (Homo sapiens), sequence (P34981 whole entry, looked up): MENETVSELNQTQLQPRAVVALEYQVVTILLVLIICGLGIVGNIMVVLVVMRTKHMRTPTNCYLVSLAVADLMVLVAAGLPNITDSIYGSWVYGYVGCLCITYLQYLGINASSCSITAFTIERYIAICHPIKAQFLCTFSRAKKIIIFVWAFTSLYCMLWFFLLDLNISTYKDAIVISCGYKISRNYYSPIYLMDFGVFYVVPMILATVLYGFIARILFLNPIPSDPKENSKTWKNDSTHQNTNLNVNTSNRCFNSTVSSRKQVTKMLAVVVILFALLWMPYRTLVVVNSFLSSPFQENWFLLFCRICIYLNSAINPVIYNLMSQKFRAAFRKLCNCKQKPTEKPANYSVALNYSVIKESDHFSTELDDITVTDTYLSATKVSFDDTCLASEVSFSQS
Nuclear receptor subfamily 1 group I member 2 (Homo sapiens), sequence (O75469 whole entry, looked up): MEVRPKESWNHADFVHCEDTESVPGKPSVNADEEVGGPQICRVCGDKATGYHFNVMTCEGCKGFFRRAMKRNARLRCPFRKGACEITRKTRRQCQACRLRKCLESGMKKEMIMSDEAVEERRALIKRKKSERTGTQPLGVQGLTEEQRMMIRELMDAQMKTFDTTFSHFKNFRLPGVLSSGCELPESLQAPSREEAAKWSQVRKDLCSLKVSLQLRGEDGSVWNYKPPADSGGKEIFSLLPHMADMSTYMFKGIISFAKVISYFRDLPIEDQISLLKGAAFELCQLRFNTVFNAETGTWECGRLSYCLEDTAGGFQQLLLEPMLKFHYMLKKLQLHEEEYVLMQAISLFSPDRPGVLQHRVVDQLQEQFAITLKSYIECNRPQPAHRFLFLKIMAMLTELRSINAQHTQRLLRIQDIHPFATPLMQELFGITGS
Progesterone receptor (Homo sapiens), sequence (P06401 whole entry, looked up): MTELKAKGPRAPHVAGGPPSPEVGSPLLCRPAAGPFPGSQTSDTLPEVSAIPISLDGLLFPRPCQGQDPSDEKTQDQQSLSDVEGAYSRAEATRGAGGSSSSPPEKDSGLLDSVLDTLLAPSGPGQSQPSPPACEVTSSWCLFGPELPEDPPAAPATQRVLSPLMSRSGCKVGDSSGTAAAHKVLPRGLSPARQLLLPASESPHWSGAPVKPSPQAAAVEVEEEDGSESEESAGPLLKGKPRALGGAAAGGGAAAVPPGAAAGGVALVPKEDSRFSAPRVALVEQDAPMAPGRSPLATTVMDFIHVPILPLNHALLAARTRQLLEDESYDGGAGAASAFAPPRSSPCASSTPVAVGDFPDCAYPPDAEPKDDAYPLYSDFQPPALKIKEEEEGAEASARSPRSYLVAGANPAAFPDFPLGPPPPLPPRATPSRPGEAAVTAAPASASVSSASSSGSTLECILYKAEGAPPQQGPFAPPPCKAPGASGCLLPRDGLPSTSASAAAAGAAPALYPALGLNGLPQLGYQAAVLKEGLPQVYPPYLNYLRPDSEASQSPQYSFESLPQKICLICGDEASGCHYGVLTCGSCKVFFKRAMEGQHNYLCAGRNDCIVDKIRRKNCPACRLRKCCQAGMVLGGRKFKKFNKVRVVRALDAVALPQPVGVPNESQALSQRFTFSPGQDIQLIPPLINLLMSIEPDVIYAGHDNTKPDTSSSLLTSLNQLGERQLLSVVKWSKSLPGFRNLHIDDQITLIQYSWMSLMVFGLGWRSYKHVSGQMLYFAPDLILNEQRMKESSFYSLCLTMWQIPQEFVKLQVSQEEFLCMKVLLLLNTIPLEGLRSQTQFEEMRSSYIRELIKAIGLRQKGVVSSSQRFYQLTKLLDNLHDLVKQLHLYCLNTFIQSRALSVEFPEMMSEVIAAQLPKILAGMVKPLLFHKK
Cytochrome P450 2D6 (Homo sapiens), sequence (P10635 whole entry, looked up): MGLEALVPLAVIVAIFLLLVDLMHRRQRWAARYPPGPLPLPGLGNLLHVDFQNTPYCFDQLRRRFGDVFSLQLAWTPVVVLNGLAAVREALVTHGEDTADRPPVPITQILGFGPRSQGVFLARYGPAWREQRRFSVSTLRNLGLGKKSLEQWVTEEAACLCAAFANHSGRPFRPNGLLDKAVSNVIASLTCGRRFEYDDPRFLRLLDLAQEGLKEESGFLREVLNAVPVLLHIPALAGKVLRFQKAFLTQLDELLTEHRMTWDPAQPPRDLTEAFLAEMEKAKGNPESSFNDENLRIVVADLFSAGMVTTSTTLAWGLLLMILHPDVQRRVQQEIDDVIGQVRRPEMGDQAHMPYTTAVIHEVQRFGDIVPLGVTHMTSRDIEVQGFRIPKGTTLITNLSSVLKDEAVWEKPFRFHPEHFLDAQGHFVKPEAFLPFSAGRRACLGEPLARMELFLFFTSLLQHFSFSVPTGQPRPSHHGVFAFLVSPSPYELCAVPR
Nuclear receptor subfamily 1 group I member 2 (Rattus norvegicus), sequence (Q9R1A7 whole entry, looked up): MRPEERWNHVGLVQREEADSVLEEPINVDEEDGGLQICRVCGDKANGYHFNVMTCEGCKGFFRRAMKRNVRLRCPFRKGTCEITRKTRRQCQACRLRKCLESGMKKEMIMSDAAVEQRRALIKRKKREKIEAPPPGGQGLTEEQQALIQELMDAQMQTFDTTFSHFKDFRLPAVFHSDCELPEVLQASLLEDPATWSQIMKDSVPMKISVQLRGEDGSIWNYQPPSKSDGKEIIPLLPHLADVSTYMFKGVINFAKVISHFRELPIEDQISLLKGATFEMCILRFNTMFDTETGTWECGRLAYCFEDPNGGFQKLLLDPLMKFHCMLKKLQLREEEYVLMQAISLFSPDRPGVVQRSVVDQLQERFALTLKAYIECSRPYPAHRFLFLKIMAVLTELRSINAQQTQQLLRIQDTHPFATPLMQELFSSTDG

Consider `CC1(C)[C@@H](O)CC[C@]2(C)[C@H]3C(=O)C=C4[C@@H]5C[C@@](C)(C(=O)O)CC[C@]5(C)CC[C@@]4(C)[C@]3(C)CC[C@@H]12`, for which the Potency entry in assay [1], in assay [3], in [4], in assay [5], in [6] and in [7] was “inactive” each time. For the same compound, the Potency entry in assay [8], in assay [9], in assay [11], in [12] and in [13] was “inactive” each time. Also, in assay [2], the Potency is 60.4 µM (active). Besides, the max activation in [10] is 1.62%.

Turning to `COC(=O)Nc1nc2ccc(C(=O)c3ccccc3)cc2[nH]1`, the Potency result in assay [1], in assay [14], in assay [5], in assay [6], in [7] and in assay [16] was “inactive” each time. Further, the Potency result in assay [8], in [18] and in assay [13] was “inactive” each time. For the same compound, the compound was classed as inactive in [15]. In addition, the Potency in assay [17] was 8.41 µM (active); in assay [9] it was 4.22 µM (active); in assay [12], 5.01 µM (active).

Consider `COc1cccc2c1C(=O)c1c(O)c3c(c(O)c1C2=O)C[C@@](O)(C(C)=O)C[C@@H]3O[C@H]1C[C@H](N)[C@H](O)[C@H](C)O1`, for which the Potency in assay [1] was 27.5 µM (active) and 21.1 µM (active); in assay [7], 1.09 µM (active) and 2.66 µM (active); in assay [16], 1.38 µM (active) and 1.33 µM (active); in [17], 21.8 µM (active) and 9.44 µM (active). Further, the Potency entry in assay [3], in assay [19], in assay [4], in assay [5] and in assay [6] was “inactive” in each case. Moreover, in assay [15], the compound was called inactive. Moreover, the max activation in assay [10] is -7.89%.

Consider `CN(C)[C@@H](CCOc1cccc2ccccc12)c1ccccc1`, for which the Potency entry in assay [1], in assay [14], in assay [5], in [20], in assay [6] and in [8] was “inactive” throughout. Further, in assay [15], the outcome was inactive. The Potency in assay [13] was 0.871 µM (active).

On to `O=C(O)O`, for which the activity change, negative = cytotoxicity was 1.41% [at 8.39 µM] in assay [1]; 8.74% [at 6.97 µM] in assay [5]; 1.04% [at 8.39 µM] in assay [7]; 0.8% [at 8.39 µM] in assay [17]; -0.291% [at 8.39 µM] in [18]. Also, the Potency in [14] was 0.373 µM (active). Besides, in [4], the viability change, negative = cytotoxic is 7.39% [at 6.97 µM]. Besides, the activation is 4.78% [at 6.97 µM] in assay [20], -0.122% [at 5.23 µM] in assay [15] and 4.39% [at 8.39 µM] in assay [9]. Moreover, the activity, negative = inhibition in assay [6] was 1.6% [at 4.65 µM]. Besides, the caspase-3/7 activation in assay [8] was 0.298% [at 8.39 µM]. Besides, the activity change, negative = inhibition in [13] is -1.63% [at 10.5 µM].

For the compound `CC(C)=CCC1=C(O)c2ccccc2C(=O)C1=O`, the Potency in [1] was 43 µM (active); in [7] it was 60.8 µM (active); in [17], 30.5 µM (active); in [18] it was 60.8 µM (active); in assay [9], 19.2 µM (active); in [13], 44.6 µM (active). Further, the Potency result in [14], in assay [4], in assay [5], in assay [20], in [6] and in [8] was “inactive” each time. Moreover, in assay [15], the result was inactive.

The values are drawn from PubChem BioAssay (Tox21).
